20 molecules from PubChem BioAssay can be followed below.

Unmarked numbers belong to inactive results. For some of these results: Entries with a potency or affinity are not part of this list. Activity calls are given as the source filed them. Unless noted, how the calls were made is not given here.

Assay [1] can be described thus: antimalarial activity against Dd2 strain (AID 2302;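 active means growth inhibition above 50% at the single 2 µM test dose, taken to imply half-maximal potency below 2 µM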;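 further: 0% = DMSO untreated growth and 100% = chloroquine plus artemisinin killed control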). The note with it: P. falciparum Dd2 in RBCs, LDH growth readout, 72 h; at 2 µM; hits give high values.
A short description of assay [2]: HepG2 cytotoxicity, primary screen, cytotoxicity control for P. falciparum antimalarial project, cell-based, ATP luminescence (AID 2303;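 active means inhibition above 50%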;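 further: 0% = DMSO wells and 100% = digitonin-killed cells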). The note with it: HepG2 viability, 24-48 h, at 10 µM, hits give high values.
Assay [3] concerns the target L-lactate dehydrogenase (Plasmodium falciparum (isolate CDC / Honduras)) (UniProt Q27743). Kind of assay: PfLDH activity inhibition – cell lysate, 3D7 strain, counter-screen for P. falciparum growth inhibition project (AID 2304).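 Further: 0% = vehicle and 100% = reference inhibitor.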 As to conditions: P. falciparum 3D7 crude extract, LDH APAD/NBT absorbance; at 2 µM; hits give high values.
Assay [4] in a line: inhibition of 3D7 malaria parasite growth – strain 3D7 (AID 2306).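 Further: 0% = DMSO wells and 100% = chloroquine plus artemisinin control wells.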 The note with it: P. falciparum 3D7 erythrocytic growth, LDH absorbance, 72 h; at 2 µM; hits give high values.
For assay [5], the target named is Calcium-dependent protein kinase 1 (Plasmodium falciparum (isolate 3D7)) (UniProt P62344). Kind of assay: PfCDPK1 kinase inhibitors, biochemical, TCAMS library (AID 1159585; cut-off not given, nearly all actives have IC50 up to about 0.98 µM;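 further: inhibitors leave more ATP so luminescence rises with inhibition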). As to conditions: recombinant PfCDPK1, Kinase-Glo ATP depletion luminescence.
Assay [6] deals with Plasmodium falciparum protein kinase 6 (PK6, PF3D7_1337100) (UniProt Q8IDW1). Nature of the assay: PfPK6 kinase inhibitors, biochemical, TCAMS library (AID 1159586). The note with it: recombinant PfPK6, Kinase-Glo ATP depletion luminescence. On the technique in general: Kinase-Glo measures the ATP left after a reaction by luminescence.
Assay [7] concerns the target Protein kinase 7 (PK7), Plasmodium falciparum 3D7 (PF3D7_0213400) (UniProt Q7YTF7). Nature of the assay: inhibition of Plasmodium PK7 catalytic activity – biochemical, TCAMS antimalarial set, Kinase-Glo luminescence (AID 1159587). The note with it: recombinant PfPK7, Kinase-Glo ATP depletion luminescence.
The target of assay [8] is Calcium-dependent protein kinase 4 (Plasmodium falciparum (isolate 3D7)) (UniProt Q8IBS5). Kind of assay: PfCDPK4 kinase inhibitors, biochemical, TCAMS library (AID 1159588; cut-off not given, nearly all actives have IC50 up to about 0.91 µM). The note with it: recombinant PfCDPK4, Kinase-Glo ATP depletion luminescence.
Sequence of Calcium-dependent protein kinase 4 (Plasmodium falciparum (isolate 3D7)) (Q8IBS5 whole entry, looked up): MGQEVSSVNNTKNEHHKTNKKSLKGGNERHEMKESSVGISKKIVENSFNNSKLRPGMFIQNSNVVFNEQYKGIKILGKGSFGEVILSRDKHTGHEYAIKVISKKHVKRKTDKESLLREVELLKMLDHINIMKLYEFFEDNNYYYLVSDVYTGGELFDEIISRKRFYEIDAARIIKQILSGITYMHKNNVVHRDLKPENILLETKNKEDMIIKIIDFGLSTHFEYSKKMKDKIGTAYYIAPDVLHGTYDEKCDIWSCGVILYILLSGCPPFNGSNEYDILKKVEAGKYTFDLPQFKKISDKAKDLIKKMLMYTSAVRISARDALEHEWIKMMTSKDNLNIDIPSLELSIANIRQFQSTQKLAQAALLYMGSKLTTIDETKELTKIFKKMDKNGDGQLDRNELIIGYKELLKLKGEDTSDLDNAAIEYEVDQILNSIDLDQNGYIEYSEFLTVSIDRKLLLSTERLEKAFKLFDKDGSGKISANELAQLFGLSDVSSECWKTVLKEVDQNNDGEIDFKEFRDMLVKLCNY

Sequence of Plasmodium falciparum protein kinase 6 (PK6, PF3D7_1337100) (Q8IDW1 1-305): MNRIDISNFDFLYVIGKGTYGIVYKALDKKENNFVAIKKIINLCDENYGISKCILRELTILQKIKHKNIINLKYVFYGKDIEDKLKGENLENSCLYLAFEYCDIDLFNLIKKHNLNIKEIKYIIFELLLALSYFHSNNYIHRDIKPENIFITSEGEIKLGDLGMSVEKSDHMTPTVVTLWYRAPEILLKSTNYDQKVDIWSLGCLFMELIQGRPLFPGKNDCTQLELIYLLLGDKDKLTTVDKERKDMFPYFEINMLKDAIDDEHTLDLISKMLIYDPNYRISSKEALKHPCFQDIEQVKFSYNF
Sequence of Calcium-dependent protein kinase 1 (Plasmodium falciparum (isolate 3D7)) (P62344 whole entry, looked up): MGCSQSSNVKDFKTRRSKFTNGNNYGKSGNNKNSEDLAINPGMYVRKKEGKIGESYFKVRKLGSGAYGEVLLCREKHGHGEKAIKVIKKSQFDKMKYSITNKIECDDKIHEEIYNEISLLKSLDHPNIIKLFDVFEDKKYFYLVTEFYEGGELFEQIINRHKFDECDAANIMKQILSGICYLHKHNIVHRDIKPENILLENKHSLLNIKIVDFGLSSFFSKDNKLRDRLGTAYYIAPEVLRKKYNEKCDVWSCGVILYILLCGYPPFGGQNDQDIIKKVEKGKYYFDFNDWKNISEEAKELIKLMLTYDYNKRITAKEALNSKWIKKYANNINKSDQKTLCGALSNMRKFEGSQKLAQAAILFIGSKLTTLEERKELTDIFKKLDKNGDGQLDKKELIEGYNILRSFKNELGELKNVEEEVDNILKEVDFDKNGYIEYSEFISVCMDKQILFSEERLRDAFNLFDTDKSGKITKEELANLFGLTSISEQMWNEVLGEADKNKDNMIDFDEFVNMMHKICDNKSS
Sequence of Protein kinase 7 (PK7), Plasmodium falciparum 3D7 (PF3D7_0213400) (Q7YTF7 1-343): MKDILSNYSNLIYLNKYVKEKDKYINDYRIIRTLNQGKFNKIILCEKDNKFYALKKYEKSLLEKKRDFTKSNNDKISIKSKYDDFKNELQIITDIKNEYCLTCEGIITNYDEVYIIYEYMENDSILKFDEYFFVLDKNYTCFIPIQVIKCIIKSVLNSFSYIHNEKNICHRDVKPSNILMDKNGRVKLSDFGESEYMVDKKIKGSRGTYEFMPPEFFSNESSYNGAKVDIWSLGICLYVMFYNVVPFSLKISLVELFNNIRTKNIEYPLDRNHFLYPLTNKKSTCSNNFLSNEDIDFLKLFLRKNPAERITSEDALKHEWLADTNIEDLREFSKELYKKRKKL
Sequence of L-lactate dehydrogenase (Plasmodium falciparum (isolate CDC / Honduras)) (Q27743 whole entry, looked up): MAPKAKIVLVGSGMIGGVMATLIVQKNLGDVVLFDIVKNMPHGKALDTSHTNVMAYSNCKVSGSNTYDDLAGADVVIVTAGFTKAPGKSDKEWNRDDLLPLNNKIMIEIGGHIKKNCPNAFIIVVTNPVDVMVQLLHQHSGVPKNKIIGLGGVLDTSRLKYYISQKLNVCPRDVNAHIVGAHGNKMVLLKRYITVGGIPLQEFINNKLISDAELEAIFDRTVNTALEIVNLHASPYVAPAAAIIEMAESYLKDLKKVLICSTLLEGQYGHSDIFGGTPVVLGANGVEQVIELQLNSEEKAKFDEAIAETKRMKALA

What is called inhibition is the drop in the measured response relative to a control, in per cent. `O=C(/C=C/c1ccc(Cl)c(Cl)c1)NCCCCCN1CCCN(C(=O)Nc2ccc(Br)cc2)CC1`: the growth inhibition in assay [1] was -4%; in assay [4], 99% (active). In addition, the inhibition in assay [2] was 38%; in assay [3], 0%. Besides, the outcome in assay [5], in assay [6], in assay [7] and in assay [8] was inactive.

For the molecule `COc1ccc(O)c(Cc2cnc3nc(N)[nH]c(=O)c3c2C)c1`, the growth inhibition was 6% in assay [1] and 96% (active) in assay [4]. Also, the inhibition was 30% in assay [2] and -5% in assay [3]. Further, the outcome in assay [5], in assay [6], in assay [7] and in assay [8] was inactive.

With `COc1ccccc1C1CCN(Cc2csc(NC(=O)c3ccc(-c4ccc(C(F)(F)F)cc4)cc3)n2)CC1`, the growth inhibition in assay [1] is 23%; in assay [4], 85% (active). Further, the inhibition in assay [2] is 62% (active); in assay [3], -2%. The outcome in assay [5], in assay [6], in assay [7] and in assay [8] was inactive.

Regarding `Cc1ccc(CON2C(N)=NC(N)=NC2(C)C)c(Cl)c1` (tested in a mixture with another compound), the values for the growth inhibition in assay [1] and in assay [4] were 96% (active) and 91% (active), respectively. The inhibition was 67% (active) in assay [2] and 0% in assay [3]. Also, the result in assay [5], in assay [6], in assay [7] and in assay [8] was inactive.

In the case of `O=C(CC1SC(N2N=C(c3cccs3)CC2c2ccccc2)=NC1=O)Nc1ccc(Cl)cc1` (stereo not given), the growth inhibition was 88% (active) in assay [1] and 83% (active) in assay [4]. For the same molecule, the inhibition in assay [2] was 18%; in assay [3], 2%. The outcome in assay [5], in assay [6], in assay [7] and in assay [8] was inactive.

In the case of `CCCc1cnc2nc(N)nc(N)c2c1C`, the values for the growth inhibition in assay [1] and in assay [4] were 3% and 93% (active), respectively. The values for the inhibition in assay [2] and in assay [3] were 68% (active) and -3%, respectively. Moreover, the outcome in assay [5], in assay [6], in assay [7] and in assay [8] was inactive.

Regarding `O=C1OC(c2cc3ccccc3n2S(=O)(=O)c2ccccc2)(c2cc3ccccc3n2S(=O)(=O)c2ccccc2)c2ccccc21`, the growth inhibition in assay [1] was 78% (active); in assay [4], 95% (active). The results for the inhibition in assay [2] and in assay [3] were 1% and -1%, respectively. Moreover, the outcome in assay [5], in assay [6], in assay [7] and in assay [8] was inactive.

Regarding `Nc1ncc(-c2cccc(OCc3ccccc3)c2)cc1-c1nnc2ccc(Cl)nn12`, the growth inhibition was 7% in assay [1] and 94% (active) in assay [4]. Moreover, the inhibition in assay [2] was -7%; in assay [3], -5%. The outcome in assay [5], in assay [6], in assay [7] and in assay [8] was inactive.

Take `COC(=O)c1ccc(CCCNCC(O)c2cccc(C(F)(F)F)c2)cc1` (stereo not given): the figures for the growth inhibition in assay [1] and in assay [4] were 88% (active) and 97% (active), respectively. Further, the inhibition was 0% in assay [2] and 4% in assay [3]. The outcome in assay [5], in assay [6], in assay [7] and in assay [8] was inactive.

For the molecule `Cc1nc(N)nc(N)c1Oc1cccc(Cl)c1`, the growth inhibition is -3% in assay [1] and 94% (active) in assay [4]. In addition, the inhibition was 49% in assay [2] and 3% in assay [3]. For the same molecule, the result in assay [5], in assay [6], in assay [7] and in assay [8] was inactive.

On to `Cc1nnnn1-c1ccc(C(=O)N2CCC3(CC2)CN(Cc2ccc(Cl)c(Cl)c2)C(=O)O3)cc1`, for which the growth inhibition in assay [1] was 99% (active); in assay [4] it was 101% (active). For the same molecule, the inhibition in assay [2] and in assay [3] was 2% each time. For the same molecule, the result in assay [5], in assay [6], in assay [7] and in assay [8] was inactive.

As for `Fc1ccc(C=NNc2nc3ccccc3[nH]2)cc1`, the growth inhibition in assay [1] is 58% (active); in assay [4], 98% (active). Moreover, the inhibition in assay [2] was -7%; in assay [3] it was -2%. Further, the result in assay [5], in assay [6], in assay [7] and in assay [8] was inactive.

As to `O=C(/C=C/c1ccc(Cl)c(Cl)c1)NC1CCC(CN2CCC(c3nc4ccccc4n3CCCO)CC2)CC1` (stereo not given), the growth inhibition in assay [1] was 28%; in assay [4], 99% (active). In addition, the inhibition in assay [2] is 28%; in assay [3], -5%. The result in assay [5], in assay [6], in assay [7] and in assay [8] was inactive.

With `c1ccc(C2CCC(N3CCC(N4CCCC4)CC3)CC2)cc1` (stereo not given), the growth inhibition is 46% in assay [1] and 102% (active) in assay [4]. For the same molecule, the inhibition in assay [2] was 9%; in assay [3], -2%. Moreover, the outcome in assay [5], in assay [6], in assay [7] and in assay [8] was inactive.

For the molecule `Cc1ccccc1CCNC(=O)c1cnc(N2CCN(c3ccncc3)CC2)c(Cl)c1`, the growth inhibition in assay [1] is 95% (active); in assay [4], 100% (active). Besides, the inhibition in assay [2] was 36%; in assay [3], -2%. The result in assay [5], in assay [6], in assay [7] and in assay [8] was inactive.

For the molecule `CC=CCON1C(N)=NC(N)=NC1(C)C`, the results for the growth inhibition in assay [1] and in assay [4] were 1% and 94% (active), respectively. For the same molecule, the values for the inhibition in assay [2] and in assay [3] were 57% (active) and 5%, respectively. Also, the result in assay [5], in assay [6], in assay [7] and in assay [8] was inactive.

`O=C(Nc1cccc(CN2CCN(C(=O)c3cccc(F)c3)CC2)c1)c1ccco1`: the growth inhibition is 55% (active) in assay [1] and 88% (active) in assay [4]. The inhibition in assay [2] is 7%; in assay [3], 4%. The result in assay [5], in assay [6], in assay [7] and in assay [8] was inactive.

In the case of `CCc1c(CCNCCCCCCNCCc2ccc(OC)c(OC)c2CC)ccc(OC)c1OC`, the values for the growth inhibition in assay [1] and in assay [4] were 1% and 100% (active), respectively. Further, the inhibition in assay [2] is 58% (active); in assay [3], 0%. Besides, the result in assay [5], in assay [6], in assay [7] and in assay [8] was inactive.

On to `C[C@H](Cc1ccc(OCCCCCCOc2ccc(C[C@@H](C)NC(=O)[C@H](O)c3cccc(Cl)c3)cc2)cc1)NC[C@H](O)c1cccc(Cl)c1`, for which the growth inhibition in assay [1] and in assay [4] was 99% (active) each time. The inhibition in assay [2] is 39%; in assay [3], -3%. Besides, the outcome in assay [5], in assay [6], in assay [7] and in assay [8] was inactive.

Take `Cc1ccc(O)cc1Nc1ccnc2ccc(C(C)(C)C)cc12`: the growth inhibition in assay [1] and in assay [4] was 100% (active) throughout. Moreover, the inhibition in assay [2] was 6%; in assay [3], 3%. Besides, the outcome in assay [5], in assay [6], in assay [7] and in assay [8] was inactive.
